Test results published in PubChem BioAssay AID1021 (Emory University Molecular Libraries Screening Center, 2008).
Where “and” joins values, the source holds several entries; their conditions need not be identical. Equal entries are not always repeated. Hit rate of the full screen: of about 220,000 compounds, about 2,100 (0.95%) were called active.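 How the source made its calls: active means compounds that cut the binding signal by more than half at the single screening dose; inactive means the rest.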 The full list was thinned out, with actives kept by preference. Some compounds were tested as several samples or in several runs, with calls that do not always agree.

These molecules were tested against Induced myeloid leukemia cell differentiation protein Mcl-1 (Homo sapiens) (UniProt Q07820) (assay: Mcl-1/Bid binding inhibitors, primary screen, biochemical, TR-FRET, 1536-well (AID 1021;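 further: His-tagged Mcl-1 with europium anti-His antibody binding Bid BH3 peptide; 0% = Mcl-1 plus peptide wells and 100% = peptide-only wells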)). Details: TR-FRET Mcl-1/Bid-Dy647 peptide binding, at 21.7 µM, stronger effect = higher value.
Induced myeloid leukemia cell differentiation protein Mcl-1 (Homo sapiens), sequence (Q07820 whole entry, looked up): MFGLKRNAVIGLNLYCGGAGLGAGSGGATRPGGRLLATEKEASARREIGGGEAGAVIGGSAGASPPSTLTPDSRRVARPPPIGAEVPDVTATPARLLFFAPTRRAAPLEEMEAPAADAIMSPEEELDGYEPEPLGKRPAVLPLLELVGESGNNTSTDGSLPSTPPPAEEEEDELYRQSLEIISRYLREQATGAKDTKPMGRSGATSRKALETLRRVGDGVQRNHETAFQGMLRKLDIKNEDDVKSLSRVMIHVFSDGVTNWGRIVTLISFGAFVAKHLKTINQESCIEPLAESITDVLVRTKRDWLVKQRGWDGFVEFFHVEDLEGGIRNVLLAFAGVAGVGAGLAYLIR

With COc1cc(OC)cc(C(=O)Nc2ccc(-c3nc4ccccc4o3)c(O)c2)c1 as the molecule, how does the inhibition read?
The inhibition was 70.7% (active).

With O=C(NC1CCCCC1)N1CCc2[nH]c3ccccc3c2C1 as the molecule, how does the inhibition read?
The inhibition was -16.1% (inactive).

For O=[N+]([O-])c1cccc(C2=NCCS2)c1, which inhibition is on record?
Its inhibition is -9.78% (inactive).

How did the inhibition turn out when CCCCCC(=O)Nc1ccc(-c2cn3cccnc3n2)cc1 was run?
The inhibition was -4.56% (inactive).

With CNS(=O)(=O)c1ccc(N2CCCC2=O)c([N+](=O)[O-])c1 as the molecule, how does the inhibition read?
The inhibition was -4.05% (inactive).

COc1ccc(/C=C/CN2CCN(Cc3ccc(C)cc3)C(CCO)C2)cc1 (stereo not given) was tested. Which inhibition did it give?
The inhibition was -9.23% (inactive).

Cc1nccc(-c2ccc(-n3c(C)ccc3C)cc2)n1 was tested. Which inhibition did it give?
Its inhibition is 6.3% (inactive).

Which inhibition does the source give for FC(F)(F)c1cccc(N/N=C/c2ccccc2)c1 here?
The inhibition was 93.7% (active).

With CCN(CC)c1ccc(S(=O)(=O)N2CCOCC2)cc1NC(=O)CSc1cccc[n+]1[O-] as the molecule, how does the inhibition read?
Its inhibition is -69% (inactive).

CC(=O)Oc1cccc(N2C(=O)C3CC=C(Cl)CC3C2=O)c1 (stereo not given) was tested. Which inhibition did it give?
Its inhibition is -19.4% (inactive).

How did the inhibition turn out when COC(=O)CN1C(C)=Nc2ccc(Br)cc2C1c1ccccc1 (stereo not given) was run?
The inhibition was 67.2% (active).

For Cn1c(CSCC(=O)Nc2ccccc2)nnc1SCc1ccccc1, which inhibition is on record?
Its inhibition is 1.29% (inactive).

Which inhibition does the source give for O=S(=O)(/N=C(/Nc1ccccn1)c1ccccc1)c1ccc(Cl)cc1 here?
The inhibition was -22.6% (inactive).

For C/C(=N\Nc1cccc(C(=O)O)c1)c1ccc2c(c1)Nc1ccccc1S2, which inhibition is on record?
The inhibition was 92% (active).

How did the inhibition turn out when CCCCCCCCCCCCC(NC(C)=O)(C(=O)OCC)C(=O)OCC was run?
The inhibition was 1.76% (inactive).

For O=S(=O)(Nc1n[nH]c(C(F)(F)F)n1)c1ccccc1, which inhibition is on record?
Its inhibition is -11.3% (inactive).

Cc1noc(C)c1S(=O)(=O)Nc1ccc(C(=O)N2CCN(c3ccc(F)cc3)CC2)cc1 was tested. Which inhibition did it give?
The inhibition was -10.6% (inactive).

Which inhibition does the source give for CN(C)/C(CN1CCCCC1)=C1\N=C(c2ccccc2)OC1=O here?
Its inhibition is 65.5% (active).

For COc1cc(C(=S)N2CCOCC2)ccc1O, which inhibition is on record?
The inhibition was -30.2% (inactive).

For O=C(O)c1ccc(NS(=O)(=O)c2cccc3nsnc23)cc1, which inhibition is on record?
Its inhibition is 101% (active).

N#Cc1c(N)nc2c(c1N)CC(C(F)(F)F)O2 (stereo not given) was tested. Which inhibition did it give?
Its inhibition is 1.45% (inactive).

CS(=O)(=O)c1ccc2nc(NC(=O)C3CCCCC3)sc2c1 was tested. Which inhibition did it give?
Its inhibition is -11% (inactive).

O=C(O)CCn1cc(/C=C/C(=O)c2ccc(Cl)cc2)c(-c2cccc(Br)c2)n1 was tested. Which inhibition did it give?
Its inhibition is 69.2% (active).

O=c1c2[nH]c3ccc(Cl)cc3c2ncn1Cc1ccccn1 was tested. Which inhibition did it give?
The inhibition was 10.2% (inactive).

Which inhibition does the source give for O=C(CSc1nc2ccccc2o1)N/N=C/c1ccccc1C(=O)O here?
Its inhibition is -19.1% (inactive).

With CCCCN1Cc2c(nc3cc(-c4ccccc4)[nH]n3c2=O)C1=O as the molecule, how does the inhibition read?
Its inhibition is -37.8% (inactive).

Which inhibition does the source give for CN1C2CCC1/C(=C\c1ccccc1Cl)C(=O)/C2=C\c1ccccc1Cl here?
Its inhibition is 7.72% (inactive).

Which inhibition does the source give for Cn1cccc1/C=N/NC(=O)CNc1cccc2ccccc12 here?
Its inhibition is -45.9% (inactive).

Which inhibition does the source give for COc1ccc(CCN(C)C(=O)C2CCCN(Cc3ccc(OC)c(OC)c3)C2)cc1OC (stereo not given) here?
Its inhibition is -22.7% (inactive) and 54.1% (active).

CC(O)CNCCOc1cccc(Oc2ccccc2)c1 (stereo not given) was tested. Which inhibition did it give?
Its inhibition is -8.32% (inactive).

COc1ccccc1C(=O)Nc1ccc(OCc2nnc3c4ccccc4c(C)nn23)cc1 was tested. Which inhibition did it give?
The inhibition was 59.8% (active).

Which inhibition does the source give for Cn1nccc1NC(=O)Nc1ccc(OC(F)(F)F)cc1 here?
Its inhibition is -8.69% (inactive).

For O=C(Cn1c[n+](CC(=O)c2ccc([N+](=O)[O-])cc2)cn1)c1ccc([N+](=O)[O-])cc1, which inhibition is on record?
The inhibition was -21.7% (inactive) and -16.6% (inactive).

For CCc1cc2cc(OC)ccc2nc1SCC(=O)Nc1cc(OC)c(OC)cc1C(=O)O, which inhibition is on record?
The inhibition was -3.27% (inactive).

How did the inhibition turn out when COc1cc(OC)cc(C(=O)Nc2ccc(S(=O)(=O)Nc3cc(C)on3)cc2)c1 was run?
The inhibition was -2.64% (inactive).

Which inhibition does the source give for Cc1ccc(S(=O)(=O)c2ccc(Cl)cc2)cc1S(=O)(=O)NC(C(=O)O)C(C)C (stereo not given) here?
Its inhibition is 4.83% (inactive).

How did the inhibition turn out when COc1ccc(NC(=O)CCN2C(=O)/C(=C/c3ccc4c(c3)OCO4)SC2=S)cc1 was run?
Its inhibition is -17% (inactive).

For CCOC(=O)N1CCN(Cc2nc(Cc3cccc(C(F)(F)F)c3)no2)CC1, which inhibition is on record?
The inhibition was -53% (inactive).

With COc1ccc(CCNC(=O)COC(=O)C2CCCCC2)cc1 as the molecule, how does the inhibition read?
Its inhibition is -25.9% (inactive).

CCn1c(SCC(=O)NCc2ccco2)nnc1-c1ccc(N)cc1 was tested. Which inhibition did it give?
The inhibition was 75.2% (active).

Which inhibition does the source give for Cc1c(/C=N\NC(=O)c2cc3ccccc3o2)c2ccccc2n1C here?
Its inhibition is -24.8% (inactive).

How did the inhibition turn out when Cc1cccn2c(CNCC(C)Oc3cccnc3)c(C(=O)N3CCOCC3)nc12 (stereo not given) was run?
The inhibition was -13.2% (inactive).

Which inhibition does the source give for CCOC(=O)c1cnc(COc2ccccc2Cl)[nH]c1=O here?
Its inhibition is 7.19% (inactive).

CCNCCC(=O)N1c2ccccc2Sc2ccc(NC(=O)OCC)cc21 was tested. Which inhibition did it give?
Its inhibition is -12.2% (inactive).

With Brc1ccc(CSc2ccc(-c3ccco3)nn2)cc1 as the molecule, how does the inhibition read?
Its inhibition is -15.8% (inactive).

For COc1ccc2c(c1)C(C)=CC(C)(C)N2C(=O)Nc1ccccc1, which inhibition is on record?
Its inhibition is -36.6% (inactive).

How did the inhibition turn out when O=C(Nc1ccccc1)c1ccc2c(c1)OCO2 was run?
Its inhibition is 1.56% (inactive).

COc1ccc(N2CCN(C(=O)COc3ccc4c(C)cc(=O)oc4c3)CC2)cc1 was tested. Which inhibition did it give?
Its inhibition is -16.1% (inactive).

Which inhibition does the source give for O=C1[C@@H]2C(c3cccnc3)=NO[C@@H]2C(=O)N1c1ccc(Cl)cc1Cl here?
The inhibition was -19.8% (inactive).

For Cc1ccccc1-c1nnc(SCC(=O)NCc2ccc3c(c2)OCO3)n1C, which inhibition is on record?
The inhibition was -9.98% (inactive).

Which inhibition does the source give for O=C(N/N=C/c1ccc([N+](=O)[O-])o1)c1cn(-c2ccccc2)nc1-c1ccc(F)cc1 here?
Its inhibition is 25.7% (inactive).

Which inhibition does the source give for Cc1cc(NS(=O)(=O)c2ccc(NC(=O)c3cccc(OC(F)F)c3)cc2)nc(C)n1 here?
The inhibition was -2.38% (inactive).

With CCc1ccnc(NS(=O)(=O)c2ccc3c(c2)OCCO3)c1 as the molecule, how does the inhibition read?
The inhibition was -5.34% (inactive).

How did the inhibition turn out when COC(=O)N(NC(=O)C(O)(C(C)C)C(C)C)c1ccccc1 was run?
Its inhibition is -9.27% (inactive).

For COc1cc(/C=N/Nc2nc3ccccc3s2)ccc1O, which inhibition is on record?
Its inhibition is -5.09% (inactive).

How did the inhibition turn out when O=C(Cn1nnc(-c2ccccc2)n1)N/N=C/c1ccc(-c2ccc(Cl)cc2)o1 was run?
Its inhibition is 61% (active).

How did the inhibition turn out when CC(OC(=O)c1ccc(NS(=O)(=O)c2ccc3[nH]c(=O)[nH]c3c2)cc1)C(=O)Nc1cccc(Cl)c1Cl (stereo not given) was run?
Its inhibition is -92.2% (inactive).

How did the inhibition turn out when CCOC(=O)c1c(NC(=S)Nc2ccccc2C)sc2c1CCC2 was run?
Its inhibition is -25.3% (inactive).

With O=C(Nc1ccc2c(c1)OCO2)c1ccc(N2C(=O)c3ccccc3C2=O)cc1 as the molecule, how does the inhibition read?
Its inhibition is 56.4% (active).

C=CCOc1ccc(/C=N/NC(=O)C(C)Sc2ccccn2)cc1OCC (stereo not given) was tested. Which inhibition did it give?
The inhibition was -8.6% (inactive).
